The source of these data is ChEMBL document CHEMBL3988442, “University of Dundee, Small-Polar-MMV Screening Library” (2021).

For some assays here: Results with a measured potency or affinity are listed apart.

Common to all, as to design: scale not given: direction of the effect not stated beside the values
Assay [1] concerns the target Protein translocase subunit SecA (Escherichia coli (strain K12)) (UniProt P10408). The assay can be described thus: Assay to Identify E. coli SecA ATPase Inhibitors. It is filed as functional. The settings on record: 30 µM.
In assay [2] the target is T1, Ubiquitin-activating enzyme e1, putative (Leishmania donovani (strain BPK282A1)) (UniProt E9BSI1).
T1 sequence (whole entry): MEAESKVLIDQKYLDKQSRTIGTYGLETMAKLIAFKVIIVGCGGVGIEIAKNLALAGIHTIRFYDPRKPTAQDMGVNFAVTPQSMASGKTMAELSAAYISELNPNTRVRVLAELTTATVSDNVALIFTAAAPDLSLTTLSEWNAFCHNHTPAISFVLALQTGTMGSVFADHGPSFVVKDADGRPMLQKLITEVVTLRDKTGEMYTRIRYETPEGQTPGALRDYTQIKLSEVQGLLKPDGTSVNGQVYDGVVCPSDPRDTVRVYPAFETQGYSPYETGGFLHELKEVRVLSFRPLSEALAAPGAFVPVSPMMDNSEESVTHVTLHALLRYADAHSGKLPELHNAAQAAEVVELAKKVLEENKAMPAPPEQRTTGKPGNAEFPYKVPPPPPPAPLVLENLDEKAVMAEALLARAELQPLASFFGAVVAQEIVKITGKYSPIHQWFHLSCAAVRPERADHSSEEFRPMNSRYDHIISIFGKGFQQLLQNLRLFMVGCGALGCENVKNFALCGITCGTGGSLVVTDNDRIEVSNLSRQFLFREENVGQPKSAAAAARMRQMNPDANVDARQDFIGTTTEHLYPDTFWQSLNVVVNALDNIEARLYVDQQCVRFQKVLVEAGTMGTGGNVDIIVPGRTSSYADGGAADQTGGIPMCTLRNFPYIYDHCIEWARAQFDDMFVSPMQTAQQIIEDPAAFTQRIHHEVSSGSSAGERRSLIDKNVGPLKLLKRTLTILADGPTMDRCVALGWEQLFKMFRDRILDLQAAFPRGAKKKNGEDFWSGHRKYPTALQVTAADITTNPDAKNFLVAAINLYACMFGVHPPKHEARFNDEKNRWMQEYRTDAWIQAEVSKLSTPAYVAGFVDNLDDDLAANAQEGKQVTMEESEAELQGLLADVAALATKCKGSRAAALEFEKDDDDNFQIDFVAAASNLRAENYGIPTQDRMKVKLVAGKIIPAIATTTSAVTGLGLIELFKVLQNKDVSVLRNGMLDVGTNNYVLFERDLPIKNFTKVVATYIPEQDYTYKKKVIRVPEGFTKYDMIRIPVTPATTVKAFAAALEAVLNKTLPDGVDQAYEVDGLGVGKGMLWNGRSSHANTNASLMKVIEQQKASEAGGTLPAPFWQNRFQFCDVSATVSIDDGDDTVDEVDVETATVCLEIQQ
The assay can be described thus: Leishmania donovani Ubiquitin Activating Enzyme (LdE1). It is filed as functional. The conditions noted are these: 30 µM.

The target in assay [3] is AMP-activated protein kinase, AMPK (Homo sapiens) (UniProt P54646+O43741+P54619+Q9UGJ0+Q9Y478+Q13131+Q9UGI9). The assay can be described thus: AMP-dependent Kinase enzyme assay. An in vitro enzyme assay that detects ADP turnover that is directly proportional to AMPK activity. This uses naive AMPK that is activated during the assay with MK-8722. The settings on record: 30 µM. The format is functional.

Assay [4] addresses Sialic acid-binding Ig-like lectin 9 (Homo sapiens) (UniProt Q9Y336). The assay can be described thus: Hs-Siglec9 ALPHAscreen SOP 20170721. The settings on record: 10 µM. A general note: In Alpha technology, singlet oxygen from a donor bead excites a nearby acceptor bead.
A further assay has as its system Trypanosoma cruzi. The assay can be described thus: Trypanosoma cruzi phosphomannomutase and mannose-1-phosphate guanylyltransferase assay. The format is functional. The conditions noted are these: 10 µM.
Assay [5] has as its target T2, Arginase-2, mitochondrial (Homo sapiens) (UniProt P78540).
T2 sequence (whole entry): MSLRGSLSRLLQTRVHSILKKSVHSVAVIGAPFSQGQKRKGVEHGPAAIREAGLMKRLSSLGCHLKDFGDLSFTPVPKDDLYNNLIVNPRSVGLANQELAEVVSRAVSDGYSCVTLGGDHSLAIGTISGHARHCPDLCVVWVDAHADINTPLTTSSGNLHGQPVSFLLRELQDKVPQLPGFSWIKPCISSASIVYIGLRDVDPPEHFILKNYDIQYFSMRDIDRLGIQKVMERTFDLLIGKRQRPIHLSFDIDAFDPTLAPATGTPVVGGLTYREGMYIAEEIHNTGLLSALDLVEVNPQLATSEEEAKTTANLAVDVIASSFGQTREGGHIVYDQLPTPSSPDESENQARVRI
Kind of assay: in vitro enzyme assay to detect the production of urea directly proportional to the activity of Arginase II. Note: in the data most compounds retested in dose-response had high values. It is filed as functional. The conditions noted are these: 33.3 µM.

The target in assay [6] is T3, Proteasome subunit beta (Trypanosoma cruzi) (UniProt O96673).
T3 sequence (whole entry): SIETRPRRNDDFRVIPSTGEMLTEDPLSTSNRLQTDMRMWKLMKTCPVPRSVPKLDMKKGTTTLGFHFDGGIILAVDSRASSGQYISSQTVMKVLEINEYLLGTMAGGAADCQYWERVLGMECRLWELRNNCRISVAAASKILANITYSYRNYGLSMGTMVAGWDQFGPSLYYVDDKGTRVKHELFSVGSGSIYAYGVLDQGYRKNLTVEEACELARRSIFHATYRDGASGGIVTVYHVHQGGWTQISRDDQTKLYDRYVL
The assay can be described thus: Trypanosoma cruzi proteasome chymotrypsin-like activity (TcProtChymo) assay. Note: in the data most compounds retested in dose-response had high values. It is filed as functional. The settings on record: 9.37 µM.

The species entered for a further assay is Homo sapiens. Kind of assay: To identify inhibition of the IFN signalling (Jak-Stat) pathway via expression of an eGFP reporter gene under the control of an IFN-stimulated response element (ISRE) containing MxA promoter. The conditions noted are these: 30 µM. It is filed as functional.
Assay [7] addresses T4, Tyrosyl-tRNA synthetase, putative (Trypanosoma cruzi (strain CL Brener)) (UniProt Q4DSP6).
T4 sequence (whole entry): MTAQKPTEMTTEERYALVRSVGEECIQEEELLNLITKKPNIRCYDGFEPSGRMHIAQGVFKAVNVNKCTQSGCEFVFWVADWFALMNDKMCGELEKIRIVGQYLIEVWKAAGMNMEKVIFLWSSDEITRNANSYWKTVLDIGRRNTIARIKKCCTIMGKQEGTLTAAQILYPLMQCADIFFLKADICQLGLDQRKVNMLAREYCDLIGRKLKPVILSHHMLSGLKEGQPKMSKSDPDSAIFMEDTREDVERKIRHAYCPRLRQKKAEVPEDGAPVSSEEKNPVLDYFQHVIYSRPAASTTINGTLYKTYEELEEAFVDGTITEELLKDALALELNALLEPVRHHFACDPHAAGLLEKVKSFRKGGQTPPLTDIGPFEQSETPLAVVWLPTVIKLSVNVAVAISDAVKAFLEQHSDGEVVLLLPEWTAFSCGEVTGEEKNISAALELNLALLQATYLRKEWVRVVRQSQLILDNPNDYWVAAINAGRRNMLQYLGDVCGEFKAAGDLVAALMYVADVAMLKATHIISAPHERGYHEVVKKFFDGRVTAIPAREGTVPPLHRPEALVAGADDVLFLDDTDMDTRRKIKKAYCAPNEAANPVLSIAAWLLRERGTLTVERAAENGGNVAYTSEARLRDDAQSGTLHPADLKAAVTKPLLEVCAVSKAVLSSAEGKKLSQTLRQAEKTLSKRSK
The assay can be described thus: Trypanosoma cruzi tyrosyl tRNA synthetase (TcYRS) _High Tyrosine SOP. Note: in the data most compounds retested in dose-response had high values. The conditions noted are these: 30 µM. The format is functional.

The target of assay [8] is T4, Tyrosyl-tRNA synthetase, putative (Trypanosoma cruzi (strain CL Brener)). Kind of assay: Trypanosoma cruzi tyrosyl tRNA synthetase (TcYRS) SOP. It is filed as functional. The conditions noted are these: 30 µM.
Assay [9] addresses Chromo domain-containing protein 1 (Saccharomyces cerevisiae (strain ATCC 204508 / S288c) (Baker's yeast)) (UniProt P32657). Kind of assay: ScCHD-1 Enzyme Inhibition Assay. Note: in the data most compounds retested in dose-response had high values. The conditions noted are these: 30 µM. It is filed as functional.

Sequence of Chromo domain-containing protein 1 (Saccharomyces cerevisiae (strain ATCC 204508 / S288c) (Baker's yeast)) (P32657 whole entry, the tested form may be a part): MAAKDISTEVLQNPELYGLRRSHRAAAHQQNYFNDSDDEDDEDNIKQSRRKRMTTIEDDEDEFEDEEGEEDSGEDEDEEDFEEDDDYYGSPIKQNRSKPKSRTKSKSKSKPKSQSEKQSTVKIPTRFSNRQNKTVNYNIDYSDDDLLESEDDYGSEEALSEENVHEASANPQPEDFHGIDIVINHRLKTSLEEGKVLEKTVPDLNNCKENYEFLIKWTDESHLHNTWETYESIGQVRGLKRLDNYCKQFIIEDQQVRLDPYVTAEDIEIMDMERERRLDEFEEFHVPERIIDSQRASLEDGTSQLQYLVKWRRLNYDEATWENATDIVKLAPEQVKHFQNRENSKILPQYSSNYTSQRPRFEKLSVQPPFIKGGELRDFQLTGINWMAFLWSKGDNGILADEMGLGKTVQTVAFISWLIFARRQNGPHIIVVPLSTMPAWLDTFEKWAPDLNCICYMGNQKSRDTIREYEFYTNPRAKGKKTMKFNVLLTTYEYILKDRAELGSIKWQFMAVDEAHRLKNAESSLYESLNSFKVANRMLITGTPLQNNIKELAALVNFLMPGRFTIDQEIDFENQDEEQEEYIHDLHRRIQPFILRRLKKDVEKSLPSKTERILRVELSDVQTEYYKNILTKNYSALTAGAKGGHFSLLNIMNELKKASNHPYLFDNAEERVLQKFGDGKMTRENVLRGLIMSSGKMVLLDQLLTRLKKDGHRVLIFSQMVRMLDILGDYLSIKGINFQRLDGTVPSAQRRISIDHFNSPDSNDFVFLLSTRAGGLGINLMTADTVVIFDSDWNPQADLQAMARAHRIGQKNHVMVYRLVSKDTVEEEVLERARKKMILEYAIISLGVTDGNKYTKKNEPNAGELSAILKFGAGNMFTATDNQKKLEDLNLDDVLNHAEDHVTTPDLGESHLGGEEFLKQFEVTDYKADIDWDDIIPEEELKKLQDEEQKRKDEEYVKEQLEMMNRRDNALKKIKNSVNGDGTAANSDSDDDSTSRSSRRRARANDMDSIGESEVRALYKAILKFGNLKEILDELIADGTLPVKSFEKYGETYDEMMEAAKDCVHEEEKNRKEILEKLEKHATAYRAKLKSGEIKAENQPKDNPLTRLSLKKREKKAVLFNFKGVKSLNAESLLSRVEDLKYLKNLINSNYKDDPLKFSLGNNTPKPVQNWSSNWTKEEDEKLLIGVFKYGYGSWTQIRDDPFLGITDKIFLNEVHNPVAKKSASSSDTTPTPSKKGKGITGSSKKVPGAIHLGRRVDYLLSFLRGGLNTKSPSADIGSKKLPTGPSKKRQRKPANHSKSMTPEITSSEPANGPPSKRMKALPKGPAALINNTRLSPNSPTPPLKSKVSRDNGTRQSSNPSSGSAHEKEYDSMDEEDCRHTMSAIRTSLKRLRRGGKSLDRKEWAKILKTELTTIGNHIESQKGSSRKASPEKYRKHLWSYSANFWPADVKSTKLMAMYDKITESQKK
Sequence of Sialic acid-binding Ig-like lectin 9 (Homo sapiens) (Q9Y336 whole entry): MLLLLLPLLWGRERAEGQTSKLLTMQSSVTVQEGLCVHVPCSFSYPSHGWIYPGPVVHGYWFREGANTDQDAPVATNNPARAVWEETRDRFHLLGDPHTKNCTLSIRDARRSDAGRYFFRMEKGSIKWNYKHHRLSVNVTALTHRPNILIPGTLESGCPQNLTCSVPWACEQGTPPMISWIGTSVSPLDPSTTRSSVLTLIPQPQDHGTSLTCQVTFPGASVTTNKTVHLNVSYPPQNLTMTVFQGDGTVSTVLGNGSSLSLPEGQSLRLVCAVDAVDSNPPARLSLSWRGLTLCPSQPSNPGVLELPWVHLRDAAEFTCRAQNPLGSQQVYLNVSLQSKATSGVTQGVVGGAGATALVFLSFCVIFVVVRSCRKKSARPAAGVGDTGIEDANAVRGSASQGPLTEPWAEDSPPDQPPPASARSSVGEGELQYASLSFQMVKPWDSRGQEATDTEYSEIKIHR
Sequence of Protein translocase subunit SecA (Escherichia coli (strain K12)) (P10408 whole entry): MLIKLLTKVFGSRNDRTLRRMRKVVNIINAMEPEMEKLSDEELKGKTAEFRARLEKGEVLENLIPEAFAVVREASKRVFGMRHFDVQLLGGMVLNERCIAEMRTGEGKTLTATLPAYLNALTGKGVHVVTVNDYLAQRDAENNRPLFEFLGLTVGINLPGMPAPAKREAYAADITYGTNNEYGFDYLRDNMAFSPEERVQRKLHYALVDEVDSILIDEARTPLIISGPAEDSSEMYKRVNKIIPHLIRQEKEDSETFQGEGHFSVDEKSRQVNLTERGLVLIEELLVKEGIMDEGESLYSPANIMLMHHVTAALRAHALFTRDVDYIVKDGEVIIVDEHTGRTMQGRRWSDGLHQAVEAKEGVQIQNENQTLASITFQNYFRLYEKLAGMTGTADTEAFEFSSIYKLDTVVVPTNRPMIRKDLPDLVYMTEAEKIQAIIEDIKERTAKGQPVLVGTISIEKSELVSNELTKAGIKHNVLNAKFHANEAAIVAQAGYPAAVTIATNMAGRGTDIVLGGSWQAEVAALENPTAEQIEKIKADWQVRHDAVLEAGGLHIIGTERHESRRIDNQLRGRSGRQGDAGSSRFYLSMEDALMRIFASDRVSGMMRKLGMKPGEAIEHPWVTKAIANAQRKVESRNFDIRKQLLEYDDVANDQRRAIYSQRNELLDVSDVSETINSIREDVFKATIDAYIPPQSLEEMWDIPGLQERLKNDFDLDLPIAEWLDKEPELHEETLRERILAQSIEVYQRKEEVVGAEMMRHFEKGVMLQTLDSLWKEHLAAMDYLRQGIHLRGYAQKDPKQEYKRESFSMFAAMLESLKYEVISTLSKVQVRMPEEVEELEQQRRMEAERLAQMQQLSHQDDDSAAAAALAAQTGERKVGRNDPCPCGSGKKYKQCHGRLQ

As to `CN(C)C(=O)CNC(=O)c1ccc(Cl)cc1F`, the Percent Effect in assay [1] was -6.12%; in assay [2] it was 21.1%; in assay [3] it was -0.479%; in assay [4] it was -6.12%; with Trypanosoma cruzi, 3.99%; in [5], -65.1%. The Percent Effect in [6] was 13.7%; in the assay listed under Homo sapiens, 15.7%; in assay [7] it was 6.38%; in [8], -28.6%; in [9], -15.3%.
In the case of `Cc1nc2n(n1)CC(Nc1cc(C(F)(F)F)nc3ncnn13)CC2` (stereo not given), the Percent Effect was -4.34% in assay [1]; 5.48% in assay [2]; 10.2% in assay [3]; -0.512% in assay [4]; 5.49% in the assay on Trypanosoma cruzi; -0.909% in [5]. The Percent Effect is 11.4% in assay [6]; -14.4% in the assay listed under Homo sapiens; 2.15% in assay [7]; 17.5% in [8]; -3.28% in [9].
Take `CC[C@@]1(O)CCN(C(=O)c2ccc(-c3cccc(F)c3)cc2)C[C@H]1O`: the Percent Effect was -2.8% in assay [1]; 4.17% in assay [2]; -2.66% in [3]; -8.29% in [4]; -3.6% with Trypanosoma cruzi; 0.883% in assay [5]. For the same compound, the Percent Effect in [6] is 13.3%; in the assay filed under Homo sapiens, 16.4%; in assay [7] it was 2.1%; in assay [8], 10.3%; in [9] it was -3.01%.
Turning to `CCn1cnnc1C1CCN(C(=O)c2cnc(C3CC3)s2)CC1`, the Percent Effect is -2.76% in [1]; 17.7% in assay [2]; -5.9% in assay [3]; 9.8% in assay [4]; 0.85% in the assay with Trypanosoma cruzi; -2.28% in assay [5]. Further, the Percent Effect in [6] was 3.52%; in the assay filed under Homo sapiens, -10.4%; in assay [7], 6.4%; in [8], 13.9%; in [9] it was -4.8%.
In the case of `COc1ccc(CCN2CCCC(CN(C)Cc3ccc(C)o3)C2)cc1` (stereo not given), the Percent Effect was -1.16% in assay [1]; 0% in assay [2]; -4.07% in assay [3]; 31.8% in assay [4]; 5.18% in the assay with Trypanosoma cruzi; 4.71% in [5]. Also, the Percent Effect in assay [6] was found to be 0.772%; in the assay filed under Homo sapiens it was 11.1%; in [7], 5.38%; in [8], 11.1%; in assay [9], 0.528%.
For the compound `CN1CCc2cc(C(CNS(=O)(=O)c3cccs3)N3CCCC3)ccc21` (stereo not given), the Percent Effect is -1.64% in [1]; 13% in assay [2]; 7.05% in assay [3]; -7.92% in [4]; -5.42% with Trypanosoma cruzi; -9.68% in assay [5]. Also, the Percent Effect in assay [6] is 8.88%; in the assay listed under Homo sapiens, 12.5%; in assay [7], 0%; in assay [8], 8.97%; in assay [9], -8.44%.
As for `Cn1ncc2c1CCCC2NCc1cc(Br)cs1` (stereo not given), the Percent Effect in assay [1] is -0.998%; in assay [2] it was 13%; in assay [3], 0.777%; in [4], -1.41%; with Trypanosoma cruzi, 3.82%; in [5], 2.74%. For the same compound, the Percent Effect in assay [6] is 21.4%; in the assay listed under Homo sapiens it was 5.32%; in assay [7], 7.62%; in [8], 11.8%; in assay [9], -8.68%.
As for `CCN(Cc1ccc2c(c1)OCO2)C(=O)NC(C)Cn1cccn1` (stereo not given), the Percent Effect was -2.99% in assay [1]; 20.8% in [2]; 2.96% in assay [3]; -4.68% in [4]; -5.43% in the assay with Trypanosoma cruzi; 1.42% in [5]. For the same compound, the Percent Effect is 8.78% in assay [6]; 5.38% in the assay listed under Homo sapiens; 4.85% in assay [7]; 14.6% in assay [8]; -8.47% in [9].
Take `CCOc1ccccc1C(CC(=O)Nc1ccccc1F)NC(C)=O` (stereo not given): the Percent Effect in assay [1] was -4.23%; in [2], 10.5%; in assay [3] it was 0.587%; in assay [4], 13.4%; in the assay with Trypanosoma cruzi, 2.82%; in assay [5] it was -1.92%. The Percent Effect was -4.18% in [6]; -32.5% in the assay filed under Homo sapiens; 3.43% in [7]; 9.76% in [8]; -4.56% in assay [9].
Take `CNc1nc(CNC(=O)Nc2cccc(F)c2)cs1`: the Percent Effect in [1] was -4.85%; in assay [2], 8.11%; in assay [3], -3.94%; in [4], 12.7%; in the assay on Trypanosoma cruzi it was -1.39%; in assay [5], -4.99%. In addition, the Percent Effect is 1.62% in assay [6]; 1.99% in the assay listed under Homo sapiens; 5.94% in assay [7]; 6.1% in assay [8]; 8.34% in assay [9].
